Tests used:
Test in all cases: SPOT peptide array binding signal intensity (averaged, normalized) (arbitrary units (background-subtracted, floor 0; scale differs between SH3 domains)); higher = stronger binding of the SH3 domain to the peptide
[1] = target: AgAbp1
Description: (§1)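 GST-tagged SH3 domains from S. cerevisiae (Sc), A. gossypii (Ag), C. albicans (Ca) and S. pombe (Sp) were incubated at 10 ug/ml overnight at 4 C on cellulose SPOT membranes carrying 292 synthetic 15-mer peptides mined from the S. cerevisiae proteome (cysteines replaced by serines). Binding was detected with anti-GST antibody, HRP secondary and chemiluminescence, quantified with Genespotter, and reported as normalized spot intensities averaged over biological replicates.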

[2] = target: AgBbc1
Description: as §1

[3] = target: AgBem1-D1
Description: as §1

[4] = target: AgBzz1-D1
Description: as §1

[5] = target: AgBzz1-D2
Description: as §1

[6] = target: AgCyk3
Description: as §1

[7] = target: AgFus1
Description: as §1

[8] = target: AgHof1
Description: as §1

[9] = target: AgHse1
Description: as §1

[10] = target: AgLsb1
Description: as §1

[11] = target: AgLsb4
Description: as §1

[12] = target: AgMyo5
Description: as §1

[13] = target: AgNbp2
Description: as §1

[14] = target: AgRvs167
Description: as §1

[15] = target: AgSho1
Description: as §1

[16] = target: AgSla1-D1-D2
Description: as §1

[17] = target: AgSla1-D3
Description: as §1

[18] = target: CaAbp1-D1
Description: as §1

[19] = target: CaAbp1-D2
Description: as §1

[20] = target: CaBbc1
Description: as §1

[21] = target: CaBem1-D1
Description: as §1

[22] = target: CaBzz1-D1
Description: as §1

[23] = target: CaBzz1-D2
Description: as §1

[24] = target: CaCyk3
Description: as §1

[25] = target: CaFus1
Description: as §1

[26] = target: CaHof1
Description: as §1

[27] = target: CaHse1
Description: as §1

[28] = target: CaLsb1
Description: as §1

[29] = target: CaLsb4
Description: as §1

[30] = target: CaMyo5
Description: as §1

[31] = target: CaNbp2
Description: as §1

[32] = target: CaRvs167
Description: as §1

[33] = target: CaRvs167-3
Description: as §1

[34] = target: CaSho1
Description: as §1

[35] = target: CaSla1-D1-D2
Description: as §1

[36] = target: CaSla1-D3
Description: as §1

[37] = target: ScAbp1
Description: as §1

[38] = target: ScBbc1
Description: as §1

[39] = target: ScBem1-D1
Description: as §1

[40] = target: ScBzz1-D1
Description: as §1

[41] = target: ScBzz1-D2
Description: as §1

[42] = target: ScCyk3
Description: as §1

[43] = target: ScFus1
Description: as §1

[44] = target: ScHof1
Description: as §1

[45] = target: ScHse1
Description: as §1

[46] = target: ScLsb1
Description: as §1

[47] = target: ScLsb2
Description: as §1

[48] = target: ScLsb3
Description: as §1

[49] = target: ScLsb4
Description: as §1

[50] = target: ScMyo3
Description: as §1

[51] = target: ScMyo5
Description: as §1

[52] = target: ScNbp2
Description: as §1

[53] = target: ScPex13
Description: as §1

[54] = target: ScRvs167
Description: as §1

[55] = target: ScSho1
Description: as §1

[56] = target: ScSla1-D1-D2
Description: as §1

[57] = target: ScSla1-D3
Description: as §1

[58] = target: SpAbp1-D1
Description: as §1

[59] = target: SpBbc1
Description: as §1

[60] = target: SpBzz1-D1
Description: as §1

[61] = target: SpBzz1-D2
Description: as §1

[62] = target: SpCyk3
Description: as §1

[63] = target: SpHof1
Description: as §1

[64] = target: SpHof1-2
Description: as §1

[65] = target: SpHof1-3
Description: as §1

[66] = target: SpHse1
Description: as §1

[67] = target: SpLsb1
Description: as §1

[68] = target: SpLsb4
Description: as §1

[69] = target: SpMyo1
Description: as §1

[70] = target: SpNbp2
Description: as §1

[71] = target: SpPex13
Description: as §1

[72] = target: SpRvs167
Description: as §1

[73] = target: SpSla1-D1-D2
Description: as §1

[74] = target: SpSla1-D3
Description: as §1

Question: How did the “SPOT peptide array binding signal intensity” value [1] turn out when KIRRSSLMIPNPQQF was run?
Answer: 26.5

Question: And the “SPOT peptide array binding signal intensity” value [2]?
Answer: 56.5

Question: What about the “SPOT peptide array binding signal intensity” value [3] of the same binder?
Answer: 234

Question: What about the “SPOT peptide array binding signal intensity” value [4] of the same binder?
Answer: 18.5

Question: What about the “SPOT peptide array binding signal intensity” value [5] of the same binder?
Answer: 39

Question: And the “SPOT peptide array binding signal intensity” value [6]?
Answer: ≤ 0

Question: And the “SPOT peptide array binding signal intensity” value [7]?
Answer: 88

Question: What about the “SPOT peptide array binding signal intensity” value [8] of the same binder?
Answer: 56.8

Question: What about the “SPOT peptide array binding signal intensity” value [9] of the same binder?
Answer: 138

Question: What about the “SPOT peptide array binding signal intensity” value [10] of the same binder?
Answer: 86.5

Question: What about the “SPOT peptide array binding signal intensity” value [11] of the same binder?
Answer: 14

Question: And the “SPOT peptide array binding signal intensity” value [12]?
Answer: 2

Question: What about the “SPOT peptide array binding signal intensity” value [13] of the same binder?
Answer: 15

Question: And the “SPOT peptide array binding signal intensity” value [14]?
Answer: 1.67

Question: And the “SPOT peptide array binding signal intensity” value [15]?
Answer: 15.5

Question: And the “SPOT peptide array binding signal intensity” value [16]?
Answer: 186

Question: What about the “SPOT peptide array binding signal intensity” value [17] of the same binder?
Answer: 3.5

Question: And the “SPOT peptide array binding signal intensity” value [18]?
Answer: 316

Question: What about the “SPOT peptide array binding signal intensity” value [19] of the same binder?
Answer: 153

Question: What about the “SPOT peptide array binding signal intensity” value [20] of the same binder?
Answer: 214

Question: What about the “SPOT peptide array binding signal intensity” value [21] of the same binder?
Answer: 65.5

Question: What about the “SPOT peptide array binding signal intensity” value [22] of the same binder?
Answer: 195

Question: And the “SPOT peptide array binding signal intensity” value [23]?
Answer: 206

Question: What about the “SPOT peptide array binding signal intensity” value [24] of the same binder?
Answer: 11

Question: What about the “SPOT peptide array binding signal intensity” value [25] of the same binder?
Answer: 383

Question: What about the “SPOT peptide array binding signal intensity” value [26] of the same binder?
Answer: 1

Question: And the “SPOT peptide array binding signal intensity” value [27]?
Answer: 12.5

Question: What about the “SPOT peptide array binding signal intensity” value [28] of the same binder?
Answer: 4

Question: And the “SPOT peptide array binding signal intensity” value [29]?
Answer: 72.5

Question: What about the “SPOT peptide array binding signal intensity” value [30] of the same binder?
Answer: 20.5

Question: And the “SPOT peptide array binding signal intensity” value [31]?
Answer: 129

Question: And the “SPOT peptide array binding signal intensity” value [32]?
Answer: 42.3

Question: What about the “SPOT peptide array binding signal intensity” value [33] of the same binder?
Answer: 7.5

Question: What about the “SPOT peptide array binding signal intensity” value [34] of the same binder?
Answer: 84.5

Question: And the “SPOT peptide array binding signal intensity” value [35]?
Answer: 532

Question: What about the “SPOT peptide array binding signal intensity” value [36] of the same binder?
Answer: 352

Question: And the “SPOT peptide array binding signal intensity” value [37]?
Answer: 42

Question: And the “SPOT peptide array binding signal intensity” value [38]?
Answer: 22.2

Question: And the “SPOT peptide array binding signal intensity” value [39]?
Answer: 136

Question: And the “SPOT peptide array binding signal intensity” value [40]?
Answer: 40

Question: And the “SPOT peptide array binding signal intensity” value [41]?
Answer: 32

Question: And the “SPOT peptide array binding signal intensity” value [42]?
Answer: 24

Question: And the “SPOT peptide array binding signal intensity” value [43]?
Answer: 68

Question: What about the “SPOT peptide array binding signal intensity” value [44] of the same binder?
Answer: ≤ 0

Question: What about the “SPOT peptide array binding signal intensity” value [45] of the same binder?
Answer: 388

Question: And the “SPOT peptide array binding signal intensity” value [46]?
Answer: 20.5

Question: And the “SPOT peptide array binding signal intensity” value [47]?
Answer: 1.5

Question: What about the “SPOT peptide array binding signal intensity” value [48] of the same binder?
Answer: 15.5

Question: What about the “SPOT peptide array binding signal intensity” value [49] of the same binder?
Answer: ≤ 0

Question: What about the “SPOT peptide array binding signal intensity” value [50] of the same binder?
Answer: 5

Question: And the “SPOT peptide array binding signal intensity” value [51]?
Answer: 7

Question: What about the “SPOT peptide array binding signal intensity” value [52] of the same binder?
Answer: 126

Question: And the “SPOT peptide array binding signal intensity” value [53]?
Answer: 46

Question: What about the “SPOT peptide array binding signal intensity” value [54] of the same binder?
Answer: 40.2

Question: What about the “SPOT peptide array binding signal intensity” value [55] of the same binder?
Answer: 304

Question: And the “SPOT peptide array binding signal intensity” value [56]?
Answer: 526

Question: And the “SPOT peptide array binding signal intensity” value [57]?
Answer: 337

Question: And the “SPOT peptide array binding signal intensity” value [58]?
Answer: 95

Question: And the “SPOT peptide array binding signal intensity” value [59]?
Answer: 3.5

Question: And the “SPOT peptide array binding signal intensity” value [60]?
Answer: 311

Question: And the “SPOT peptide array binding signal intensity” value [61]?
Answer: ≤ 0

Question: What about the “SPOT peptide array binding signal intensity” value [62] of the same binder?
Answer: 6

Question: And the “SPOT peptide array binding signal intensity” value [63]?
Answer: 94.5

Question: And the “SPOT peptide array binding signal intensity” value [64]?
Answer: 24

Question: And the “SPOT peptide array binding signal intensity” value [65]?
Answer: 241

Question: What about the “SPOT peptide array binding signal intensity” value [66] of the same binder?
Answer: 184

Question: What about the “SPOT peptide array binding signal intensity” value [67] of the same binder?
Answer: 5.5

Question: And the “SPOT peptide array binding signal intensity” value [68]?
Answer: 144

Question: And the “SPOT peptide array binding signal intensity” value [69]?
Answer: 9.5

Question: What about the “SPOT peptide array binding signal intensity” value [70] of the same binder?
Answer: 33

Question: And the “SPOT peptide array binding signal intensity” value [71]?
Answer: 162

Question: What about the “SPOT peptide array binding signal intensity” value [72] of the same binder?
Answer: 17.3

Question: And the “SPOT peptide array binding signal intensity” value [73]?
Answer: 8

Question: And the “SPOT peptide array binding signal intensity” value [74]?
Answer: 68

— the supplement of paper PMC4466140
